# Source: PubChem BioAssay (NCATS)
# Inconclusive results are not listed. Entries that show only a call come without a potency. Activity calls are given as the source filed them. Calls come from the whole dose curve; as a rule, active = well fitted curve in the direction sought with a large enough effect; inconclusive = small, poorly fitted or top-dose-only effect, or another doubt; inactive = no such curve, though single readings can be large; an effect the other way counts as inactive or inconclusive.
# What was measured:
# [1] = qHTS of pediatric cancer cell lines to identify multiple opportunities for drug repurposing: Primary screen for U-2 OS cells (AID 1347096); note: nearly all actives have a fitted effect of over 50% in size
# Procedure, shortened: (§1)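 Viability after 48 h compound treatment at 37C, 500-1,000 cells/well, read as ATP luminescence with CellTiter-Glo. Primary screens used 11-point (MIPE, 0.78 nM-46 µM) or 8-point (NPC, 0.59 nM-46 µM) final concentrations; follow-up screens used 11-point dilutions.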
# [2] = qHTS of pediatric cancer cell lines to identify multiple opportunities for drug repurposing: Primary screen for Saos-2 cells (AID 1347097); note: nearly all actives have a fitted effect of over 40% in size; note: potency is the fitted concentration of half-maximal effect
# Procedure, shortened: (§2)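 ATP-based luminescence (CellTiter-Glo) quantifies viability after a 48-hour exposure. Compounds are dosed across 8 or 11 final concentrations; DMSO and 2.3 µM bortezomib serve as controls.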
# [3] = qHTS of pediatric cancer cell lines to identify multiple opportunities for drug repurposing: Primary screen for SK-N-SH cells (AID 1347098); note: nearly all actives have a fitted effect of over 65% in size; note: potency is the fitted concentration of half-maximal effect
# Procedure, shortened: (§3)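 Cells (500-1,000/well) rested 5 h, then received compounds for 48 h; metabolically active cells were measured by CellTiter-Glo luminescence. Final concentrations spanned up to 46 µM (MIPE, 11-point) or 0.59 nM-46 µM (NPC, 8-point) in primary screens, 11-point in follow-ups.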
# [4] = qHTS of pediatric cancer cell lines to identify multiple opportunities for drug repurposing: Primary screen for LAN-5 cells (AID 1347100); note: potency is the fitted concentration of half-maximal effect
# Procedure, shortened: as §1
# [5] = qHTS of pediatric cancer cell lines to identify multiple opportunities for drug repurposing: Primary screen for Rh18 cells (AID 1347102); note: nearly all actives have a fitted effect of over 65% in size
# Procedure, shortened: as §1
# [6] = qHTS of pediatric cancer cell lines to identify multiple opportunities for drug repurposing: Primary screen for OHS-50 cells (AID 1347103); note: nearly all actives have a fitted effect of over 40% in size; note: potency is the fitted concentration of half-maximal effect
# Procedure, shortened: as §3
# [7] = qHTS of pediatric cancer cell lines to identify multiple opportunities for drug repurposing: Primary screen for MG 63 (6-TG R) cells (AID 1347105); note: nearly all actives have a fitted effect of over 50% in size
# Procedure, shortened: as §2
# [8] = qHTS of pediatric cancer cell lines to identify multiple opportunities for drug repurposing: Primary screen for control Hh wild type fibroblast cells (AID 1347106);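 note: series mostly up to about 46 µM; a drop in luminescence marks cytotoxicity and a rise apparent proliferation; nearly all actives have a fitted effect of over 55% in size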
# Procedure, shortened: as §1
# [9] = qHTS of pediatric cancer cell lines to identify multiple opportunities for drug repurposing: Primary screen for Rh30 cells (AID 1347107); note: series mostly up to about 46 µM; nearly all actives have a fitted effect of over 75% in size
# Procedure, shortened: as §1
# [10] = qHTS of pediatric cancer cell lines to identify multiple opportunities for drug repurposing: Primary screen for Rh41 cells (AID 1347108);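 note: series mostly up to about 46 µM; luminescence drop marks cytotoxic hits; nearly all actives have a fitted effect of over 70% in size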
# Procedure, shortened: as §2
# [11] = qHTS of pediatric cancer cell lines to identify multiple opportunities for drug repurposing: Confirmatory screen for NB1643 cells (AID 1347109); note: nearly all actives have a fitted effect of over 45% in size
# Procedure, shortened: as §1
# [12] = qHTS of pediatric cancer cell lines to identify multiple opportunities for drug repurposing: Confirmatory screen for A673 cells (AID 1347110);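 note: cells exposed to compound for 48 h before the viability read; nearly all actives have a fitted effect of over 65% in size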; note: potency is the fitted concentration of half-maximal effect
# Procedure, shortened: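 Concentration-response curves came straight from titrations: 11 points (0.78 nM to 46 µM) for MIPE and several concentrations (0.59 nM to 46 µM) for NPC in primary, 11 points in follow-up. Readout: ATP luminescence at 48 h.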
# [13] = qHTS of pediatric cancer cell lines to identify multiple opportunities for drug repurposing: Confirmatory screen for DAOY cells (AID 1347114); note: nearly all actives have a fitted effect of over 65% in size; note: potency is the fitted concentration of half-maximal effect
# Procedure, shortened: (§4)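 Viability measured as metabolically active cells via CellTiter-Glo luminescence following 48 hours of compound exposure, 11-point dilutions in confirmatory testing. 500-1,000 cells/well plated 5 hours before dosing; controls were DMSO and 2.3 µM bortezomib.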
# [14] = qHTS of pediatric cancer cell lines to identify multiple opportunities for drug repurposing: Confirmatory screen for SJ-GBM2 cells (AID 1347116); note: nearly all actives have a fitted effect of over 60% in size; note: potency is the fitted concentration of half-maximal effect
# Procedure, shortened: as §4
# [15] = qHTS of pediatric cancer cell lines to identify multiple opportunities for drug repurposing: Primary screen for NB1643 cells (AID 1347099); note: nearly all actives have a fitted effect of over 50% in size; note: potency is the fitted concentration of half-maximal effect
# Procedure, shortened: as §2
# [16] = qHTS of pediatric cancer cell lines to identify multiple opportunities for drug repurposing: Primary screen for BT-12 cells (AID 1347101); note: nearly all actives have a fitted effect of over 25% in size; note: potency is the fitted concentration of half-maximal effect
# Procedure, shortened: as §3
# [17] = qHTS of pediatric cancer cell lines to identify multiple opportunities for drug repurposing: Primary screen for RD cells (AID 1347104); note: nearly all actives have a fitted effect of over 55% in size; note: potency is the fitted concentration of half-maximal effect
# Procedure, shortened: as §2
# [18] = qHTS of pediatric cancer cell lines to identify multiple opportunities for drug repurposing: Confirmatory screen for BT-12 cells (AID 1347112); note: nearly all actives have a fitted effect of over 55% in size
# Procedure, shortened: as §1
# [19] = qHTS of pediatric cancer cell lines to identify multiple opportunities for drug repurposing: Confirmatory screen for BT-37 cells (AID 1347117); note: nearly all actives have a fitted effect of over 55% in size
# Procedure, shortened: as §1
# [20] = qHTS of pediatric cancer cell lines to identify multiple opportunities for drug repurposing: Confirmatory screen for TC32 cells (AID 1347118)
# Procedure, shortened: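 Luminescent CellTiter-Glo read-out of metabolically active TC32 cells after 48 h compound exposure. Primary: MIPE 11-point, 0.78 nM–46 µM; NPC 8-point, 0.59 nM–46 µM. Confirmatory: 11-point dilutions.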
Compound,Potency [1],Potency [2],Potency [3],Potency [4],Potency [5],Potency [6],Potency [7],Potency [8],Potency [9],Potency [10],Potency [11],Potency [12],Potency [13],Potency [14],Potency [15],Potency [16],Potency [17],Potency [18],Potency [19],Potency [20]
CCCN1CCO[C@@H]2c3cc(O)ccc3OC[C@@H]21,inactive,inactive,21.5 µM (active),14.8 µM (active),inactive,inactive,inactive,inactive,inactive,inactive,inactive,inactive,inactive,inactive,–,–,–,–,–,–
O=C(O)CCCOc1ccc(Cl)cc1Cl,inactive,inactive,–,inactive,inactive,–,inactive,inactive,inactive,inactive,–,inactive,inactive,–,inactive,inactive,inactive,inactive,inactive,–
c1ccc2c(CN3CCNCC3)cccc2c1,inactive,inactive,inactive,–,inactive,–,inactive,inactive,inactive,inactive,–,–,–,–,–,–,inactive,–,–,–
Oc1ccc2c3c1O[C@H]1[C@@H](O)C=C[C@H]4[C@@H](C2)NCC[C@@]341,inactive,inactive,inactive,–,inactive,inactive,inactive,inactive,inactive,inactive,–,–,–,–,inactive,–,inactive,–,–,–
NC1=NC(=O)N2CC12 (stereo not drawn),inactive,13.2 µM (active),inactive,–,inactive,inactive,inactive,inactive,inactive,inactive,–,–,–,–,inactive,–,–,–,–,–
C=C[C@@H]1CN2CCC1C[C@@H]2[C@@H](O)c1ccnc2ccccc12 (stereo partly drawn),inactive,26.4 µM (active),30.4 µM (active),–,–,30.6 µM (active),inactive,inactive,–,–,–,–,–,–,10.5 µM (active),–,29.6 µM (active),–,–,–
N#C[C@H](O[C@@H]1O[C@H](CO[C@@H]2O[C@H](CO)[C@H](O)[C@H](O)[C@H]2O)[C@H](O)[C@H](O)[C@H]1O)c1ccccc1,inactive,18.7 µM (active),–,23.5 µM (active),–,21.7 µM (active),–,inactive,–,–,–,–,–,–,11.8 µM (active),24.3 µM (active),–,–,–,–
CC(=CCCC1=CCC(C2=CC(=O)OC2O)OC1O)CCC1=C(C)CCCC1(C)C (stereo not drawn),inactive,inactive,–,inactive,–,inactive,–,inactive,inactive,–,–,–,–,–,inactive,inactive,inactive,–,–,–
c1cc2c(cc1[C@H]1OC[C@H]3[C@H]1CO[C@H]3c1ccc3c(c1)OCO3)OCO2,inactive,inactive,–,inactive,inactive,inactive,inactive,inactive,–,inactive,–,–,–,–,inactive,inactive,–,–,–,–
CN(C)[C@@H]1C(=O)C(C(N)=O)=C(O)[C@@]2(O)C(=O)C3=C(O)c4c(O)cccc4[C@@](C)(O)[C@H]3[C@H](O)[C@@H]12,inactive,inactive,–,inactive,inactive,inactive,inactive,inactive,–,inactive,–,–,–,–,inactive,inactive,–,–,–,–
CC(N[C@H]1C[C@H]1c1ccccc1)c1ccc2c(c1)OCCO2 (stereo partly drawn),inactive,inactive,–,inactive,inactive,inactive,inactive,inactive,–,inactive,–,–,–,–,inactive,–,inactive,–,–,–
CC(=Cc1csc(C)n1)[C@@H]1C[C@H]2O[C@@H]2CCC[C@H](C)[C@@H](O)[C@@H](C)C(=O)C(C)(C)[C@@H](O)CC(=O)O1,inactive,0.001 µM (active),inactive,0.001 µM (active),inactive,0.001 µM (active),–,inactive,–,–,–,0.0185 µM (active),0.0131 µM (active),0.104 µM (active),–,–,–,–,–,0.0147 µM (active)
Cc1nc(-c2ccc(-c3ccc(C(=O)N4CCc5cc6c(cc54)C4(CCN(C)CC4)CO6)cc3)c(C)c2)no1,inactive,inactive,–,inactive,inactive,inactive,inactive,inactive,inactive,inactive,–,–,–,–,inactive,inactive,inactive,–,–,–
CC(C)(C)[C@]1(O)C[C@@H]2OC(=O)C[C@@]23C(=O)O[C@@H]2OC(=O)[C@H](O)C213 (stereo partly drawn),inactive,inactive,–,inactive,inactive,inactive,inactive,inactive,inactive,inactive,–,–,–,–,inactive,inactive,inactive,–,–,–
